# From PubChem BioAssay
# HT1080-NT tox = kills 2HG-producing HT-1080-NT fibrosarcoma cells; HT-1080-NT fibrosarcoma viability, CellTiter-Glo ATP luminescence, 48 h; Potency, µM (titrated, usually from 46.1 µM), for the others: top-dose activity, negative = less viability, most hits filed as cytotoxic; 1.6% of 360,000 active;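 also: NT is the 2HG producing partner of a matched IDH1 knockdown line; potency is read from the fitted curve at half-maximal effect; 0% = DMSO-treated cells and -100% = media-only wells without cells; nearly all actives have a fitted effect of over 55% in size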
#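 HT-1080-NT; 750 cells/well; 5% FBS RPMI; 48 h compound, 37 degrees C; CellTiter-Glo luminescence; curve fitting and curve-class assignment.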
# ELG1 DNA repair = ELG1-dependent DNA repair inhibition; HEK293T ELG1-luciferase reporter, luminescence, 16 h; DNA damage induced by 5-fluorouridine; Potency, µM (titrated, usually from 46.1 µM), without a hit: at the highest dose activity change, negative = inhibition, actives largely listed as inhibitors; 2.3% of 330,000 active; also: potency is read from the fitted curve at half-maximal effect; nearly all actives have a fitted effect of over 55% in size
#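 Cells (2,000 per well) received 5-fluorouridine plus test compound or DMSO and were incubated 16 hr at 37 °C, 5% CO2. Luciferase activity was read by luminescence 30 min after ONE-Glo addition; signal suppression marked inhibition of damage-induced ELG1 function.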
# TDP1 cell noCPT = qHTS for Inhibitors of human tyrosyl-DNA phosphodiesterase 1 (TDP1): qHTS in cells in absence of CPT; DT40 Tdp1-/- hTDP1 cells, no CPT, ATP luminescence, 48 h; Potency, µM (doses to about 46.2 µM), for the others: top-dose activity change, negative = growth inhibition, actives largely listed as inhibitors; 15% of 420,000 active; also: potency is read from the fitted curve at half-maximal effect; nearly all actives have a fitted effect of over 55% in size
#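 Luminescent ATP content (CellTiter-Glo) served as the growth readout. Knockout chicken DT40 cells expressing human TDP1 were exposed to compounds without camptothecin for a minimum 48 hr at 37 °C.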
# IL-1B inflam inh = inhibitors of inflammasome signaling (IL-1 beta secretion). THP-1 LPS/ATP IL-1B secretion, AlphaLISA, 16 h; active compounds read low. activity change, % at 57.5 µM. 4.7% of 360,000 active. AID 743279; in the data active = activity change below about -50%; inconclusive = mostly about -30% to -49%
#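 THP-1 cells pretreated 1 hr with compounds (up to 57.5 uM final), then stimulated with LPS (250 ng/mL final) plus ATP (1.25 mM final); secreted IL-1B measured by AlphaLISA after 16 hr, decreased signal indicating inhibition.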
# DT40 TDP1 CPT = DT40-hTDP1 cell growth loss with CPT; chicken DT40 Tdp1-/-;hTDP1 cells + 20 nM CPT, ATP luminescence, 48 h; Potency, µM (highest dose often 46.2 µM), for the others: at the highest dose activity change, negative = growth inhibition, most hits filed as inhibitors; 12% of 420,000 active; AID 686979; also: potency is read from the fitted curve at half-maximal effect; nearly all actives have a fitted effect of over 55% in size
#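 Chicken DT40 Tdp1-/- cells complemented with human TDP1, 400 cells/well, exposed to compounds plus 20 nM camptothecin for at least 48 h at 37 C; viability read as ATP content by CellTiter-Glo luminescence.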
# HT1080 IDH1KD tx = toxicity to HT-1080 IDH1 knockdown cells (counter line); 2% of 360,000 active; HT-1080 IDH1 knockdown viability, ATP luminescence, 48 h; Potency, µM (highest dose often 46.1 µM), for the others: top-dose activity, negative = toxicity, hits mostly cytotoxic; AID 686971;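 also: potency is read from the fitted curve at half-maximal effect; 0% = DMSO wells and -100% = cell-free medium wells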
#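 Assay cells: HT-1080 with IDH1 knockdown, 750 per well, RPMI/5% FBS. Exposure: 48 h at 37 °C following 2 h pre-incubation. Read: CellTiter-Glo luminescence; fitted concentration-response, curve class assigned.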
# * = called active by the depositor; ? = inconclusive; nt = not tested or not shown; [ ] = dose if it differs, or a comment. Most compounds without a hit are left out; they make up all but 19% or so of the library. Unless noted, calls follow the shape of the dose curve; as a rule, active = well fitted curve in the direction sought with a large enough effect; inconclusive = small, poorly fitted or top-dose-only effect, or another doubt; inactive = no such curve, though single readings can be large; an effect the other way counts as inactive or inconclusive. Unless noted, % is scaled to controls: 0 for no effect and ±100 for the full control effect.
SMILES,HT1080-NT tox,ELG1 DNA repair,TDP1 cell noCPT,IL-1B inflam inh,DT40 TDP1 CPT,HT1080 IDH1KD tx
CCCCCN(C(=O)CCC(=O)OCCOc1cccc(C)c1)c1c(N)n(CCCC)c(=O)[nH]c1=O,-5%,8%,21µM*,-4,?,-10%
COc1ccccc1NC(=O)C1=C(C)Nc2nc(-c3ccco3)nn2C1c1cccc(C)c1 (stereo not drawn),nt,nt,?,nt,18µM*,nt
Cc1ccc(NC(=O)CC2SC3=NCCCN3C2=O)c(C)c1 (stereo not drawn),1%,17%,16µM*,0,9.2µM*,0%
COc1ccc(-n2c3c(cc(-c4nc(-c5ccc(Cl)cc5)cs4)c2=O)C(=O)CC(C)(C)C3)cc1Cl,nt,nt,-6%,nt,-12%,nt
Cn1cc(C(=O)N2CCN(c3cccc(C(F)(F)F)c3)CC2)c2c3ccccc3n(C)c2c1=O,nt,nt,16µM*,nt,23µM*,nt
COc1ccc(C(=O)Nc2ccc(NC(=O)c3cccc(OC)c3)cn2)cc1,21µM*,-19%,-16%,17,?,?
CCc1ccc(C(C(=O)NC(C)(C)CC)N(Cc2ccco2)C(=O)Cn2nnc3ccccc32)cc1 (stereo not drawn),-2%,-20%,?,11,18µM*,1%
COc1ccc(C(=O)c2coc3ccc(O)c(CN4CCOCC4)c23)cc1,-4%,?,?,-7,12µM*,-2%
Cc1cc(OCC(=O)NCC(c2cccs2)N2CCOCC2)ccc1C(C)C (stereo not drawn),-19%,-8%,?,-57*,?,-13%
Fc1cccc(Cl)c1Cn1nnc2c(NCc3ccccn3)ncnc21,-10%,-15%,-25%,-59*,?,-15%
CN(C)CCNCCCNc1c2ccccc2nc2cccc([N+](=O)[O-])c12,-24%,nt,0.1µM*,?,0.052µM*,?
C=CCOc1cccn2c(N(C)C(=O)c3ccc(OC)cc3)c(CC)nc12,20%,nt,-22%,0,?,?
CC1CCC(=C(C#N)c2nc(-c3cc4ccccc4oc3=O)cs2)CC1 (stereo not drawn),29%,?,21µM*,5,?,15%
COc1ccc(CNC(=O)CSc2ccsc2[N+](=O)[O-])cc1,-3%,?,-8%,-59*,?,0%
Cc1cccc(OCCn2c(NC(=O)c3ccco3)nc3ccccc32)c1,-18%,-5%,?,13,26µM*,-28%
Cn1ncc2c(NCc3ccco3)ncnc21,nt,nt,-1%,nt,-23%,nt
CCOC(=O)c1c(NC(=O)c2ccc(Br)cc2)sc2c1CCCC2,nt,nt,-17%,nt,13%,nt
COc1cccc(CN2CC(C(=O)NCc3cccc(N4CCCC4)c3)CCC2=O)c1 (stereo not drawn),-2%,-5%,?,-21,?,2%
COc1ccc(-c2oc3ccccc3c2C(=O)OCc2ccc(O)cc2)cc1,?,?,-15%,-29,-17%,-10%
Cc1ccc(NC(=O)N2CCC(CN3CCC(C)CC3)CC2)cc1F,nt,nt,-1%,nt,-12%,nt
COCCN(C(=O)c1ccc(COc2ccccc2)o1)c1c(N)n(CC(C)C)c(=O)[nH]c1=O,4%,15%,-4%,-3,-5%,4%
O=C(COC(=O)CNC(=O)c1ccc(Cl)cc1Cl)NNC(=O)c1ccccc1F,8%,10%,-18%,1,11%,18%
CCc1ccc(/C=N/NC(=O)c2cc(C3CC3)nc3ccccc23)s1,?,?,2.3µM*,111,4.6µM*,1.8µM*
O=C(O)C1Cc2[nH]cnc2C(c2ccccc2O)N1 (stereo not drawn),-3%,15%,4%,7,13%,-11%
Cc1ncc(CO)c(/C=N/NC(=O)c2ccc(O)cc2)c1O,7%,13%,-8%,0,1%,17%
